Results filed as inconclusive are left out. Active and inactive are the calls of the source. Calls come from the whole dose curve; as a rule, active = well fitted curve in the direction sought with a large enough effect; inconclusive = small, poorly fitted or top-dose-only effect, or another doubt; inactive = no such curve, though single readings can be large or run the other way.
Experiment: qHTS Assay for Rab9 Promoter Activators: Hit Validation Using Renilla Luciferase Read-Out
Settings: Huh7 NPC1 promoter Renilla luciferase reporter, 24 h; series mostly up to 76.9 µM
How it was run: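 Huh7 cells stably carrying NPC promoter-luciferase, 1,500 cells/well, exposed to compound for 24 h at 37 deg C. Luminescence read 10 min after […] addition; validation of firefly-read primary hits.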

Potency, inactive:
COc1ccccc1NC(=S)NCc1ccc(Cl)cc1, Cc1ccc(NC(=O)c2cccc(N3C(=O)CCC3=O)c2)nc1, C=CCn1c(C)nnc1SCC(=O)Nc1nccs1, CCC(C)(C)NC(=O)C(c1ccc(OC)cc1)N(Cc1cccs1)C(=O)CCC(=O)Nc1cc(C)on1 (centres undefined), O=C(CCCn1c(=O)oc2ccccc21)N1CCN(c2ccccn2)CC1, O=C(CSc1nnc(-c2ccccn2)o1)Nc1ccccc1F, COC(=O)Nc1nc2ccc(Br)cc2s1, O=C(CCCN1C(=O)C(c2ccccc2)Oc2cccnc21)Nc1ccccc1Cl (centres undefined), CCCOP(=O)(c1ccc(N(C)C)cc1)C(O)c1cccnc1 (centres undefined), CC(=O)Nc1ccc(NC(=O)COc2ncnc3ccccc23)cc1, O=C(N/N=C/c1ccc(-c2ccc(Br)cc2)o1)c1ccc2c(c1)OCO2, Cc1ccc(C#N)c(SCC(=O)Nc2nccs2)n1, O=C(COc1ccccc1F)Nc1ccc(-c2nc3ccccc3s2)cc1, COc1ccc(NC(=O)CN(C)C(=O)c2ccc(=O)[nH]c2)cc1, O=C(O)CSc1nnc(-c2ccncc2)n1CCc1ccccc1, COc1ccc(-n2cc(-c3ccc(Cl)cc3)[nH]c2=S)cc1, NC(=O)COC(=O)c1ccc2noc(-c3ccccc3)c2c1, CC(=O)Nc1nnc(SCC(=O)NCCOc2ccccc2)s1, CCC(=O)Nc1cc(-c2cc3ccccc3oc2=O)ccc1OC, CC(=O)NC(=S)Nc1ccc2oc(-c3cc(F)c(F)cc3Cl)nc2c1, Cc1nc(-c2ccc(S(=O)(=O)Oc3ccc(Cl)cc3Cl)s2)cs1, COc1cccc(C(C(=O)NC2CCCC2)N(CCC(C)C)C(=O)CCC(=O)Nc2cc(C)on2)c1 (centres undefined), O=C(NCC1CCCO1)C(c1ccc(F)cc1)N(Cc1ccc2c(c1)OCO2)C(=O)c1ccc(CN2CCOCC2)o1 (centres undefined), O=C(c1cc2cc([N+](=O)[O-])ccc2oc1=O)n1cccn1, O=C(O)C1=CC[C@@H](c2ccc(Cl)cc2)N(S(=O)(=O)c2ccc(Cl)cc2)[C@H]1c1ccccc1, CCCOC(=O)Cn1cnc2scc(-c3ccc(OC)cc3)c2c1=O, CC1CN(C(=O)c2ccncc2)CC(C)O1 (centres undefined), CNC(=O)Cn1nc(C)c2ccccc2c1=O, COc1ccccc1CNC(=O)COc1ccc(C)cc1, Cc1ccccc1NC(=O)Cc1nc(COC(=O)CC(C)c2ccccc2)cs1 (centres undefined), CCC1=[N+](CC(=O)c2ccc(C)cc2)CCn2cccc21, O=C(NC1CCCC1)C(c1ccc(F)cc1)N(C(=O)c1csnn1)c1ccccc1 (centres undefined), Cc1ccc(NC(=O)NC(=O)c2ccccc2)cc1F, Fc1ccc(-c2nc3nc4ccccc4nc3n2Cc2ccco2)cc1, Cc1ccc(C(=O)NC2CCN(CC(=O)Nc3c(C)cc(C)cc3C)CC2)cc1, CC(=O)Nc1ccc(-c2csc(Nc3ncccn3)n2)cc1, OCCC1CN(Cc2nc3ccccc3s2)CCN1C1CCCC1 (centres undefined), COCCNC(=O)Cn1nc(-c2ccccc2)c2ccccc2c1=O, CC1CC(C)CN(CC(=O)N2CCOCC2)C1 (centres undefined)

— PubChem BioAssay AID624117 (National Center for Advancing Translational Sciences (NCATS), 2012)
